Assay [1] is described as follows: Viability qHTS for spleen associated tyrosine kinase inhibitor (SYKi) naive MV4-11 cells (AID 1963823). Further: nearly all actives have a fitted effect of over 40% in size. The procedure, abridged:
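SYK inhibitor-naive MV4-11 cells, 500 per well, exposed to compounds for 72 hr at 37 C, 5% CO2. Viability read as CellTiter-Glo luminescence after 10 min at room temperature.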

Assay [2] is described as follows: Cellular viability qHTS for adrenocortical cancer (ACC) cell line SW-13 (AID 1963989). Further: nearly all actives have a fitted effect of over 65% in size.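 On activity (max response): cells grown in serum-free medium with ITS supplement; on the % scale 0 is the no-effect control and ±100 the full control effect.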 As to conditions: SW-13 ACC cells viability, CellTiter-Glo, 48 h; activity (max response): hits give low values. The procedure, abridged: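 SW-13 cells in ITS-supplemented serum-free DMEM were plated overnight, then exposed for 48 h at 37C to compound titrations (up to 46 uM final). Viability was read by CellTiter-Glo luminescence; four-parameter logistic fits gave IC50 and efficacy.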
In general terms: qHTS replaces the single test concentration by a dilution series.

Assay [3] in a line: Cellular viability qHTS for adrenocortical cancer (ACC) cell line NCI-H295R (AID 1963990). Further: nearly all actives have a fitted effect of over 60% in size. The procedure, abridged:
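Luminescent ATP read-out (CellTiter-Glo, 20 min RT) after 48 h drug exposure of NCI-H295R cells; a titration up to 46 uM final. Data normalized to doxorubicin (100% inhibition) and DMSO (0%); 4-parameter fit gives IC50, max response.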

“And” between values parts separate entries of the source, which are not always exact repeats. Identical values can stand only once. Results filed as inconclusive are left out. Unmarked numbers belong to inactive results. The source made the active and inactive calls. The call rests on the fitted dose curve; in most records, active means well fitted curve in the direction sought with a large enough effect; inconclusive means small, poorly fitted or top-dose-only effect, or another doubt; inactive means no such curve, though single readings can be large; an effect the other way counts as inactive or inconclusive.
Potency means the concentration at half of the fitted maximal effect.

With `C=CCNC1=C2C[C@@H](C)C[C@H](OC)[C@H](O)[C@@H](C)/C=C(\C)[C@H](OC(N)=O)[C@@H](OC)/C=C\C=C(/C)C(=O)NC(=CC1=O)C2=O`, the Potency in assay [1] was 0.59 µM (active); in assay [2] it was 3.55 µM (active).
`C#C[C@]1(O)CC[C@H]2[C@@H]3CCC4=CC(=O)CC[C@@H]4[C@H]3CC[C@@]21C`: in assay [1], the Potency result is “inactive”. Besides, in assay [2], the activity (max response) was 2.7%.
With `CCn1ccnc1CC1COc2ccccc2O1` (stereo not drawn), the Potency result in assay [1] and in assay [3] was “inactive” each time. Also, the activity (max response) in assay [2] was 8.12%.
Take `O=C(NO)c1ccc(C2=Nc3ccccc3Oc3ccccc32)cc1`: the values for the Potency in assay [1], in assay [2] and in assay [3] were 3.32 µM (active), 22.4 µM (active) and 5.01 µM (active), respectively.
On to `CC(C(=O)O)c1ccc(/C=C2\CCCCC2=O)cc1` (stereo not drawn), for which the Potency entry in assay [1] and in assay [3] was “inactive” each time. Moreover, the activity (max response) in assay [2] is 8.31%.
`NC(N)=Nc1nc(CSCC/C(N)=N/S(N)(=O)=O)cs1`: the Potency result in assay [1] and in assay [3] was “inactive” in each case. In addition, the activity (max response) in assay [2] is 9.53%.
Regarding `O=C(O)c1ccc(CN2CCC(CN[C@@H]3C[C@H]3c3ccccc3)CC2)cc1`, the Potency result in assay [1] and in assay [3] was “inactive” throughout. For the same compound, in assay [2], the activity (max response) is 7.26%.
Regarding `CCCCC(CC)COC(=O)c1ccc(N(C)C)cc1` (stereo not drawn), the Potency entry in assay [1] and in assay [3] was “inactive” each time. Moreover, in assay [2], the activity (max response) is -4.79%.
For `Cc1c(Nc2ncccc2C(=O)O)cccc1C(F)(F)F`, the Potency entry in assay [1] is “inactive”. In addition, the activity (max response) in assay [2] was -9.06%.
In the case of `C(=C\c1ccccc1)/CN1CCN(C(c2ccccc2)c2ccccc2)CC1`, the Potency entry in assay [1] and in assay [3] was “inactive” throughout. Further, the activity (max response) in assay [2] was -1.91%.
As to `CC1c2cccc(O)c2C(O)=C2C(=O)C3(O)C(O)=C(C(N)=O)C(=O)C(N(C)C)C3C(O)C21` (stereo not drawn), in assay [1], the Potency is 20.9 µM (active). The activity (max response) in assay [2] is 8.67%. Further, the Potency result in assay [3] is “inactive”.
Turning to `CN=C(NC#N)NCCSCc1nc[nH]c1C`, the Potency result in assay [1] and in assay [3] was “inactive” throughout. In assay [2], the activity (max response) was -4.08%.
With `Nc1ccc(S(=O)(=O)Nc2ccccn2)cc1`, the Potency entry in assay [1] and in assay [3] was “inactive” throughout. Besides, in assay [2], the activity (max response) was 6.67%.
Turning to `C1CCN2C[C@@H]3C[C@@H](CN4CCCC[C@@H]34)[C@H]2C1`, the Potency result in assay [1] and in assay [3] was “inactive” each time. Besides, the activity (max response) in assay [2] was -0.968%.
For the compound `Cc1nnc(C(C)C)n1C1CC2CCC(C1)N2CCC(NC(=O)C1CCC(F)(F)CC1)c1ccccc1` (stereo not drawn), the Potency result in assay [1] and in assay [3] was “inactive” in each case. Also, the activity (max response) in assay [2] is -4.92%.
Turning to `CC(=O)OCC(=O)[C@@]1(O)CC[C@H]2[C@@H]3CCC4=CC(=O)C=C[C@]4(C)[C@H]3[C@@H](O)C[C@@]21C`, the Potency entry in assay [1] and in assay [3] was “inactive” each time. Moreover, the activity (max response) in assay [2] is 1.48% and -12.4%.
On to `CCCCNc1ncc2c(-c3ccc(CN4CCN(C)CC4)cc3)cn(C3CCC(O)CC3)c2n1` (stereo not drawn), for which the Potency in assay [1] is 0.0105 µM (active); in assay [2] it was 11.2 µM (active); in assay [3], 6.31 µM (active).
For the compound `CN1CCC[C@@H]1Cc1c[nH]c2ccc(CCS(=O)(=O)c3ccccc3)cc12`, the Potency entry in assay [1] and in assay [3] was “inactive” throughout. The activity (max response) in assay [2] was -0.887%.
In the case of `O=C(CCCCCCC(=O)N/N=C/c1ccc(N(c2ccccc2)c2ccccc2)cc1)NO`, the figures for the Potency in assay [1], in assay [2] and in assay [3] were 4.17 µM (active), 28.2 µM (active) and 0.631 µM (active), respectively.
As for `CC1(C)[C@@H](O)CC[C@]2(C)[C@H]3C(=O)C=C4[C@@H]5C[C@@](C)(C(=O)O)CC[C@]5(C)CC[C@@]4(C)[C@]3(C)CC[C@@H]12`, the Potency result in assay [1] and in assay [3] was “inactive” in each case. Moreover, in assay [2], the activity (max response) is 3.49%.
As to `C[C@@H]1CC(=O)Nc2cccc(-c3ccc4c(c3)c(-c3cnn(C)c3)nn4C)c2N1`, the Potency in assay [1] is 2.09 µM (active). Also, in assay [2], the activity (max response) was -3.66%. In assay [3], the Potency result is “inactive”.
Turning to `Nc1ccc(C(=O)Oc2ccccc2)c(O)c1`, the Potency entry in assay [1] and in assay [3] was “inactive” throughout. For the same compound, in assay [2], the activity (max response) was -6.48%.
As for `C[N+]1(CC2COC(c3ccccc3)(C3CCCCC3)O2)CCCCC1` (stereo not drawn), the Potency in assay [1] was 13.3 µM (active). The activity (max response) in assay [2] is -27.2%. Moreover, in assay [3], the Potency result is “inactive”.
In the case of `Cc1ccc(/C=N/n2c(-c3ccccc3)csc2=S)cc1`, the Potency result in assay [1] and in assay [3] was “inactive” each time. Also, in assay [2], the activity (max response) is 8.75%.
For the compound `O=C1CC2(CCCC2)CC(=O)N1CCCCN1CCN(c2ncccn2)CC1`, the Potency in assay [1] was 9.44 µM (active). The activity (max response) in assay [2] was -4.13%. In assay [3], the Potency entry was “inactive”.
On to `COCc1c(C(C)C)nc(C(C)C)c(/C=C/[C@@H](O)C[C@@H](O)CC(=O)O)c1-c1ccc(F)cc1`, for which the results for the Potency in assay [1], in assay [2] and in assay [3] were 0.168 µM (active), 2.59 µM (active) and 1.16 µM (active), respectively.
With `CN1CCN(c2ccc(-c3cccc(CN4CCOCC4)c3)cc2NC(=O)c2c[nH]c(=O)cc2C(F)(F)F)CC1`, the Potency result in assay [1] and in assay [3] was “inactive” in each case. Also, the activity (max response) in assay [2] is -3.17%.
As to `CC(N)C(=O)OC(C)(C)Cc1ccc(Cl)cc1` (stereo not drawn), the Potency entry in assay [1] and in assay [3] was “inactive” throughout. Also, the activity (max response) in assay [2] is 12.9%.
With `Nc1ccc(S(=O)(=O)NC(=O)c2ccccc2)cc1`, the Potency result in assay [1] and in assay [3] was “inactive” in each case. Moreover, the activity (max response) in assay [2] is 4.69%.
For the compound `CC1(C)OC2=C(C(=O)c3ccccc3C2=O)[C@H](NCc2ccccc2)[C@@H]1O`, the Potency in assay [1] is 2.63 µM (active); in assay [2], 3.98 µM (active); in assay [3] it was 3.16 µM (active).
As to `O=C(O)C1(C(=O)O)CCC1.[NH2-].[NH2-].[Pt+2]`, the Potency result in assay [1] and in assay [3] was “inactive” each time. In addition, the activity (max response) in assay [2] was 10.4%.
With `Cc1cc(C)c(S(=O)(=O)N(CCc2cccc(Br)c2)Cc2ccc(-c3cccc(S(C)(=O)=O)c3)cc2)c(C)c1`, the Potency result in assay [1] and in assay [3] was “inactive” each time. For the same compound, the activity (max response) in assay [2] was -27.1%.
